The results in this text go back to PubChem BioAssay.

Where “and” joins values, the source holds several entries; their conditions need not be identical. Equal values may be shown once. Records with an inconclusive call do not appear. Calls of active or inactive are those of the source. Unless noted, no stated cut-off is given here; in the data, active means inhibition above about 80%; inactive means the rest.

Assay [1] is described as follows: growth inhibition of DIPG glioma cells, dose response, cell-based, SU-DIPG-XVII, MIPE5.0, CellTiter-Glo, qHTS (AID 1347060; cut-off not given, nearly all actives have AC50 up to about 26 µM;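 on AC50: cells exposed to compound for 48 hours before viability readout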). As to conditions: SU-DIPG-XVII viability, CellTiter-Glo ATP luminescence. (In general: In ATP-based viability assays light output follows the ATP content of the culture.)
A short description of assay [2]: growth inhibition of DIPG glioma cells, dose response, cell-based, SU-DIPG-XIII, MIPE4.0, CellTiter-Glo, qHTS (AID 1347061; cut-off not given, nearly all actives have AC50 up to about 37 µM;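 further: cells exposed to compound for 48 hours before readout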). As to conditions: SU-DIPG-XIII viability, CellTiter-Glo ATP luminescence.
A short description of assay [3]: growth inhibition of DIPG glioma cells, dose response, cell-based, SU-DIPG-IV, MIPE4.0, CellTiter-Glo, qHTS (AID 1347063; cut-off not given, nearly all actives have AC50 up to about 30 µM;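 further: compound exposure lasted 48 hours before the viability readout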). As to conditions: SU-DIPG-IV viability, CellTiter-Glo ATP luminescence.
Assay [4] can be described thus: SU-DIPG-VI glioma cell viability, MIPE4.0 library, CellTiter-Glo luminescence, qHTS (AID 1347066; cut-off not given, nearly all actives have AC50 up to about 30 µM;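 further: cells exposed to compound for 48 hours before readout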). The following applies: CellTiter-Glo ATP luminescence.
A short description of assay [5]: JHH-DIPG-1 glioma cell viability, MIPE5.0 library, CellTiter-Glo luminescence, qHTS (AID 1347067; cut-off not given, nearly all actives have AC50 up to about 26 µM;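 further: cells exposed to compound for 48 hours before readout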). As to conditions: JHH-DIPG-1 glioma viability, CellTiter-Glo ATP luminescence.
Assay [6] can be described thus: SU-DIPG-XXV glioma cell viability, MIPE5.0 library, qHTS (AID 1347068; cut-off not given, nearly all actives have IC50 up to about 30 µM). On the technique in general: In qHTS, concentration-response curves come from the screen itself.
Assay [7] is described as follows: reducers of polyQ inclusions in PC12 cells, cell-based, NGF-treated PC12, GFPQ80 (AID 1614).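 Further: lower means fewer inclusions and 0 means no inclusions at all.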 As to conditions: PC12 NGF-treated GFP-polyQ80 inclusion reduction.
A short description of assay [8]: circadian clock period modulators, cell-based, LOPAC library, luminescence reporter (AID 2774; call rule not given here;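 further: values are relative to mean of DMSO wells on each plate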). As to conditions: circadian reporter cells, at 7 µM, actives lie on both sides.
Assay [9] relates to Hepatitis C virus NS3 helicase. The assay can be described thus: HCV NS3 helicase inhibitors, primary screen, biochemical, fluorescence polarization, LOPAC1280 library (AID 687035; in the data active means inhibition above about 37%). As to conditions: Purified HCV NS3 helicase, Cy5-dT15 ssDNA binding fluorescence polarization; stronger effect = higher value; concentration not given here. (Polarisation of emitted light reports the rotation of a fluorescent probe.)

Assay [10] in a line: Cy5 fluorescence quenching or enhancement artefacts, artefact control for HCV NS3 helicase inhibitor project, biochemical, LOPAC1280 (AID 687037; call rule not given here). The following applies: Cy5-DNA-NS3h complex fluorescence interference counterscreen.
Assay [11] has as its system Aerobactin synthetase IucA (Klebsiella pneumoniae). The assay can be described thus: IucA aerobactin synthetase inhibitors, biochemical, Tocris library, absorbance (AID 1345561; call rule not given here;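 further: 100% = enzyme without compound and 0% = no enzyme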). As to conditions: purified IucA enzyme assay, absorbance (OD) read-out; stronger effect = lower value;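 tested at 8 µM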.
The nature of assay [12]: phospholipid biosynthesis inhibitors in animal cells, primary screen, cell-based, LOPAC library, screen 4 (AID 1347384; call rule not given here). As to conditions: phospholipid biosynthesis inhibition screen, at 10 µM.
Assay [13] can be described thus: viability loss in pontine glioma line – cell-based, SU-DIPG-XXV, MIPE5.0, CellTiter-Glo, qHTS, dose response (AID 1347065; cut-off not given, nearly all actives have AC50 up to about 26 µM;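 further: cells exposed to compound for 48 hours before ATP readout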). The following applies: CellTiter-Glo ATP luminescence.
Assay [14] in a line: LFS_MB_1R medulloblastoma cell growth inhibition, synergistic combos for chromothripsis tumors, cisplatin or BGB combos (AID 1671452).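 Further: cells exposed for 96 hours before readout.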 The following applies: LFS_MB_1R medulloblastoma cells, stronger effect = higher value.
Assay [15] in a line: CRL2098 osteosarcoma cell growth inhibition, synergistic combos for chromothripsis tumors, BGB or cisplatin IC20 combos (AID 1671454).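 Further: cells exposed for 96 h before readout; 0% = vehicle DMSO and 100% = killing by high DMSO.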 The following applies: CRL2098 osteosarcoma cells, drug combinations, stronger effect = higher value.
Assay [16] in a line: MDA-MB-436 breast carcinoma cell growth inhibition, synergistic combos for chromothripsis tumors, BGB or cisplatin combos (AID 1671458; call rule not given here;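 further: cells exposed for 96 hours; 0% = vehicle DMSO and 100% = killing by high DMSO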). As to conditions: MDA-MB-436 breast carcinoma growth inhibition, drug combinations, stronger effect = higher value.
A short description of assay [17]: growth inhibition of BT084 medulloblastoma cells, cell-based, ICGC_MB145, cisplatin and BGB IC40 combos (AID 1671461).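 Further: cells exposed to drugs for 96 hours; 0% = vehicle DMSO and 100% = high DMSO full killing control.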 The following applies: drug combinations, stronger effect = higher value.
Assay [18] in a line: growth inhibition of RCMB18 medulloblastoma cells, cell-based, cisplatin and BGB IC40 combos (AID 1671462).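 Further: cells exposed to compound for four days.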 As to conditions: stronger effect = higher value.
A short description of assay [19]: growth inhibition of CRL1545 osteosarcoma cells, cell-based, cisplatin and BGB IC20 combos (AID 1671464).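 Further: cells exposed to compound for 96 hours before readout; 0% = vehicle DMSO and 100% = high DMSO killing control.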 The following applies: stronger effect = higher value.
Setting [20] is: measured here: combination with cisplatin, at 0.5 µM.

Consider `CC1(C)[C@@H](O)CC[C@]2(C)[C@H]3C(=O)C=C4[C@@H]5C[C@@](C)(C(=O)O)CC[C@]5(C)CC[C@@]4(C)[C@]3(C)CC[C@@H]12`, for which the molecule was called inactive in [1], in [2], in assay [3], in [4], in assay [5] and in assay [6].
For orientation: AC50 means the concentration giving half of the maximal activity seen. Regarding `COc1ccc(CCC(=O)c2c(O)cc(O[C@@H]3O[C@H](CO)[C@@H](O)[C@H](O)[C@H]3O[C@@H]3O[C@@H](C)[C@H](O)[C@@H](O)[C@H]3O)cc2O)cc1O`, in [2], the half-maximal activity concentration (AC50) was 2350 nM (active). Besides, the molecule was called inactive in assay [3] and in assay [4].
On to `COC1=C(OC)C(=O)C(C/C=C(\C)CC/C=C(\C)CC/C=C(\C)CC/C=C(\C)CC/C=C(\C)CC/C=C(\C)CC/C=C(\C)CC/C=C(\C)CC/C=C(\C)CCC=C(C)C)=C(C)C1=O`, for which the molecule was classed as inactive in assay [2] and in assay [4].
As usually defined, the inhibition is the relative decrease from the control value, in per cent. The remaining activity is the signal under treatment as a percentage of the control signal. Consider `O=C(O)C1=CCNCC1`, for which the inclusion score in assay [7] came out at 2. Besides, the period change in assay [8] is 0.375 h (inactive). Further, the inhibition in assay [9] was -3% (inactive). Also, the fluorescence ratio (interference) in [10] is 1 (inactive). In addition, the remaining activity in [11] was 102% (inactive). For the same molecule, the result in assay [12] was inactive.
As to `CC1(C)[C@@H](O[C@H]2O[C@H](C(=O)O)[C@@H](O)[C@H](O)[C@H]2O[C@@H]2O[C@H](C(=O)O)[C@@H](O)[C@H](O)[C@H]2O)CC[C@]2(C)[C@H]3C(=O)C=C4[C@@H]5C[C@@](C)(C(=O)O)CC[C@]5(C)CC[C@@]4(C)[C@]3(C)CC[C@@H]12`, the molecule was called inactive in assay [2], in [3] and in [4].
As to `COc1cc2c(c(OC)c1OC)-c1ccc(OC)c(=O)cc1C(NC(C)=O)CC2` (centres undefined), the remaining activity in assay [11] was 109% (inactive).
For the molecule `CCC[C@@H]1C[C@@H](C(=O)N[C@@H]([C@H]2O[C@H](SC)[C@H](O)[C@@H](O)[C@H]2O)[C@H](C)Cl)N(C)C1`, the molecule was classed as inactive in assay [1], in assay [13], in assay [5] and in assay [6].
In the case of `C=C1C(=O)O[C@H]2[C@H]1CC/C(C)=C/CC[C@@]1(C)O[C@@H]21`, the remaining activity in assay [11] is 83.6% (inactive).
For `CCC[C@@H]1C[C@@H](C(=O)N[C@@H]([C@H]2O[C@H](SC)[C@H](O)[C@@H](O)[C@H]2O)[C@@H](C)O)N(C)C1`, the molecule was classed as inactive in assay [2] and in assay [3].
Take `COc1cc([C@@H]2c3cc4c(cc3[C@@H](O[C@@H]3O[C@@H]5CO[C@@H](c6cccs6)O[C@H]5[C@H](O)[C@H]3O)[C@H]3COC(=O)[C@H]23)OCO4)cc(OC)c1O`: the AC50 in assay [1] is 332 nM (active); in assay [3], 332 nM (active); in assay [13], 5900 nM (active); in assay [5], 9340 nM (active). The inhibition in assay [14] (at 0.5 µM) was -4.7% (inactive) and -8.97% (inactive); in assay [14] (measured here: combination with BGB IC40, at 0.05 µM), 1.41% and -17.3%; in [14] (setting [20]) it was 10.9% and 4.47%; in assay [14] (measured here: combination with cisplatin, at 5 µM), 22.9% and 27.7%; in assay [15] (at 0.5 µM), 5.54% (inactive) and 23.7% (inactive); in assay [15] (measured here: combination with BGB at IC20, at 0.5 µM), 22% and 28.7%. For the same molecule, the inhibition in [15] (measured here: combination with cisplatin at IC20, at 0.5 µM) was -12.5% and 10.8%; in [16] (at 0.5 µM), 49.3% (inactive) and 53.1% (inactive); in assay [16] (measured here: BGB combination, at 0.5 µM), 36% and 34.4%; in assay [16] (measured here: BGB combination, at 5 µM) it was 73.1% and 71.2%; in [16] (measured here: cisplatin combination, at 0.5 µM) it was 49.6% and 58.2%; in [16] (measured here: cisplatin combination, at 5 µM), 83.3% and 88.6%. Also, the inhibition in assay [17] (at 0.5 µM) is -19.6% (inactive) and -7.59% (inactive); in [17] (cisplatin combination, at 0.5 µM), 12.3% and 2.14%; in [17] (cisplatin combination, at 5 µM) it was 27.6% and 23.9%; in assay [17] (measured here: BGB IC40 combination 0.05 uM, at 0.05 µM), -12.5% and 39.7%; in [17] (single agent, at 5 µM) it was 19.5% and 27.4%; in [18] (at 0.5 µM) it was -23.3% (inactive) and -2.62% (inactive). For the same molecule, the inhibition in assay [18] (cisplatin combo, at 5 µM) was 23% and 40.9%; in [18] (measured here: BGB IC40 combination, at 0.05 µM), -29.1% and -17.5%; in assay [18] (setting [20]) it was -8.55% and 20.3%; in assay [18] (single agent, at 5 µM), 28.8% and 46%; in assay [19] (at 0.5 µM), 44.9% (inactive) and 71.7% (inactive); in assay [19] (measured here: with BGB IC20 combination, at 0.5 µM) it was 41.5% and 64%. Also, the inhibition was 45.4% and 75.2% in [19] (measured here: with cisplatin IC20 combination, at 0.5 µM); 4.76% and 55.4% in assay [19] (single agent, at 0.05 µM); 98% and 98.8% in [19] (single agent, at 5 µM).
